# Publication PMC11062922 (Nature Chemical Biology, 2023)
# Where two headings read alike, the source gives them in different places.
# Key:
# FLT4 = settings: read-out: apparent Kd, n = 1
# IRAK4 = settings: read-out: apparent Kd, n = 1
# [1] = compound concentrations:100 nM and 1000 nM (sheet 'Lestaurtinib' of Supplementary Table 1),run:Lestaurtinib_02364_R3,Plate:MR002
# [2] = compound concentrations:100 nM and 1000 nM (sheet 'Lestaurtinib' of Supplementary Table 1),run:Lestaurtinib_02381_R1,Plate:MR004
# [3] = compound concentrations:100 nM and 1000 nM (sheet 'Lestaurtinib' of Supplementary Table 1),run:Lestaurtinib_02381_R2,Plate:MR004
# [4] = compound concentrations:100 nM and 1000 nM (sheet 'Lestaurtinib' of Supplementary Table 1),run:Lestaurtinib_02407_R2,Plate:MR005
# [5] = compound concentrations:100 nM and 1000 nM (sheet 'Lestaurtinib' of Supplementary Table 1),run:Lestaurtinib_02422_R1,Plate:MR006
# [6] = compound concentrations:100 nM and 1000 nM (sheet 'Lestaurtinib' of Supplementary Table 1),run:Lestaurtinib_02437_R2,Plate:MR007
# [7] = compound concentrations:100 nM and 1000 nM (sheet 'Lestaurtinib' of Supplementary Table 1),run:Lestaurtinib_02438_R1,Plate:MR008
substance,measurement,setting,value
Lestaurtinib,potency estimated from few doses,FLT4; [1],199 nM
same,potency estimated from few doses,"FLT4; compound concentrations:100 nM and 1000 nM (sheet 'Lestaurtinib' of Supplementary Table 1),run:Lestaurtinib_02367_R2,Plate:MR003",462 nM
same,potency estimated from few doses,"FLT4; compound concentrations:100 nM and 1000 nM (sheet 'Lestaurtinib' of Supplementary Table 1),run:Lestaurtinib_02367_R3,Plate:MR003",74.5 nM
same,potency estimated from few doses,FLT4; [2],202 nM
same,potency estimated from few doses,FLT4; [3],158 nM
same,potency estimated from few doses,FLT4; [4],157 nM
same,potency estimated from few doses,FLT4; [5],289 nM
same,potency estimated from few doses,"FLT4; compound concentrations:100 nM and 1000 nM (sheet 'Lestaurtinib' of Supplementary Table 1),run:Lestaurtinib_02422_R2,Plate:MR006",26 nM
same,potency estimated from few doses,"FLT4; compound concentrations:100 nM and 1000 nM (sheet 'Lestaurtinib' of Supplementary Table 1),run:Lestaurtinib_02437_R1,Plate:MR007",520 nM
same,potency estimated from few doses,FLT4; [6],1240 nM
same,potency estimated from few doses,FLT4; [7],25.6 nM
same,potency estimated from few doses,"FLT4; compound concentrations:100 nM and 1000 nM (sheet 'Lestaurtinib' of Supplementary Table 1),run:Lestaurtinib_02443_R3,Plate:MR009",154 nM
same,potency estimated from few doses,"FLT4; compound concentrations:100 nM and 1000 nM (sheet 'Lestaurtinib' of Supplementary Table 1),run:Lestaurtinib_02473_R1,Plate:MR010",310 nM
same,potency estimated from few doses,"FLT4; compound concentrations:100 nM and 1000 nM (sheet 'Lestaurtinib' of Supplementary Table 1),run:Lestaurtinib_02473_R2,Plate:MR010",316 nM
same,potency estimated from few doses,"FLT4; compound concentrations:100 nM and 1000 nM (sheet 'Lestaurtinib' of Supplementary Table 1),run:Lestaurtinib_02482_R3,Plate:MR011",229 nM
same,potency estimated from few doses,"FLT4; compound concentrations:100 nM and 1000 nM (sheet 'Lestaurtinib' of Supplementary Table 1),run:Lestaurtinib_02487_R2,Plate:MR012",131 nM
same,potency estimated from few doses,"FLT4; compound concentrations:100 nM and 1000 nM (sheet 'Lestaurtinib' of Supplementary Table 1),run:Lestaurtinib_02566_R1,Plate:MR014",1590 nM
same,potency estimated from few doses,"FLT4; compound concentrations:100 nM and 1000 nM (sheet 'Lestaurtinib' of Supplementary Table 1),run:Lestaurtinib_02566_R2,Plate:MR014",90.7 nM
same,potency estimated from few doses,"FLT4; compound concentrations:100 nM and 1000 nM (sheet 'Lestaurtinib' of Supplementary Table 1),run:Lestaurtinib_02566_R3,Plate:MR014",77.7 nM
same,potency estimated from few doses,"FLT4; compound concentrations:100 nM and 1000 nM (sheet 'Lestaurtinib' of Supplementary Table 1),run:Lestaurtinib_02577_R2,Plate:MR016",225 nM
same,potency estimated from few doses,"FLT4; compound concentrations:100 nM and 1000 nM (sheet 'Lestaurtinib' of Supplementary Table 1),run:Lestaurtinib_02577_R3,Plate:MR016",160 nM
same,potency estimated from few doses,"FLT4; compound concentrations:100 nM and 1000 nM (sheet 'Lestaurtinib' of Supplementary Table 1),run:Lestaurtinib_02584_R1,Plate:MR017",396 nM
same,potency estimated from few doses,"FLT4; compound concentrations:100 nM and 1000 nM (sheet 'Lestaurtinib' of Supplementary Table 1),run:Lestaurtinib_02584_R2,Plate:MR017",124 nM
same,potency estimated from few doses,"FLT4; compound concentrations:100 nM and 1000 nM (sheet 'Lestaurtinib' of Supplementary Table 1),run:Lestaurtinib_02584_R3,Plate:MR017",434 nM
same,potency estimated from few doses,"FLT4; compound concentrations:100 nM and 1000 nM (sheet 'Lestaurtinib' of Supplementary Table 1),run:Lestaurtinib_02601_R1,Plate:MR018",286 nM
same,potency estimated from few doses,"FLT4; compound concentrations:100 nM and 1000 nM (sheet 'Lestaurtinib' of Supplementary Table 1),run:Lestaurtinib_02601_R2,Plate:MR018",202 nM
same,potency estimated from few doses,"FLT4; compound concentrations:100 nM and 1000 nM (sheet 'Lestaurtinib' of Supplementary Table 1),run:Lestaurtinib_02601_R3,Plate:MR018",86 nM
same,potency estimated from few doses,"FLT4; compound concentrations:100 nM and 1000 nM (sheet 'Lestaurtinib' of Supplementary Table 1),run:Lestaurtinib_02606_R3,Plate:MR019",231 nM
same,potency estimated from few doses,"FLT4; compound concentrations:100 nM and 1000 nM (sheet 'Lestaurtinib' of Supplementary Table 1),run:Lestaurtinib_02624_R1,Plate:MR020",358 nM
same,potency estimated from few doses,"FLT4; compound concentrations:100 nM and 1000 nM (sheet 'Lestaurtinib' of Supplementary Table 1),run:Lestaurtinib_02624_R2,Plate:MR020",135 nM
same,potency estimated from few doses,"FLT4; compound concentrations:100 nM and 1000 nM (sheet 'Lestaurtinib' of Supplementary Table 1),run:Lestaurtinib_02624_R3,Plate:MR020",359 nM
same,potency estimated from few doses,"FLT4; compound concentrations:100 nM and 1000 nM (sheet 'Lestaurtinib' of Supplementary Table 1),run:Lestaurtinib_02724_R2,Plate:MR021",319 nM
same,potency estimated from few doses,"FLT4; compound concentrations:100 nM and 1000 nM (sheet 'Lestaurtinib' of Supplementary Table 1),run:Lestaurtinib_02741_R2,Plate:MR023",701 nM
same,potency estimated from few doses,"FLT4; compound concentrations:100 nM and 1000 nM (sheet 'Lestaurtinib' of Supplementary Table 1),run:Lestaurtinib_02748_R1,Plate:MR024",330 nM
same,potency estimated from few doses,"FLT4; compound concentrations:100 nM and 1000 nM (sheet 'Lestaurtinib' of Supplementary Table 1),run:Lestaurtinib_02748_R2,Plate:MR024",521 nM
same,potency estimated from few doses,"FLT4; compound concentrations:100 nM and 1000 nM (sheet 'Lestaurtinib' of Supplementary Table 1),run:Lestaurtinib_02748_R3,Plate:MR024",161 nM
same,potency estimated from few doses,"FLT4; compound concentrations:100 nM and 1000 nM (sheet 'Lestaurtinib' of Supplementary Table 1),run:Lestaurtinib_02752_R1,Plate:MR025",310 nM
same,potency estimated from few doses,"FLT4; compound concentrations:100 nM and 1000 nM (sheet 'Lestaurtinib' of Supplementary Table 1),run:Lestaurtinib_02752_R3,Plate:MR025",254 nM
same,potency estimated from few doses,"FLT4; compound concentrations:100 nM and 1000 nM (sheet 'Lestaurtinib' of Supplementary Table 1),run:Lestaurtinib_02765_R2,Plate:MR026",162 nM
same,potency estimated from few doses,"FLT4; compound concentrations:100 nM and 1000 nM (sheet 'Lestaurtinib' of Supplementary Table 1),run:Lestaurtinib_02765_R3,Plate:MR026",400 nM
same,potency estimated from few doses,"FLT4; compound concentrations:100 nM and 1000 nM (sheet 'Lestaurtinib' of Supplementary Table 1),run:Lestaurtinib_02766_R1,Plate:MR027",350 nM
same,potency estimated from few doses,"FLT4; compound concentrations:100 nM and 1000 nM (sheet 'Lestaurtinib' of Supplementary Table 1),run:Lestaurtinib_02766_R3,Plate:MR027",237 nM
same,potency estimated from few doses,"FLT4; compound concentrations:100 nM and 1000 nM (sheet 'Lestaurtinib' of Supplementary Table 1),run:Lestaurtinib_02768_R1,Plate:MR028",180 nM
same,potency estimated from few doses,"FLT4; compound concentrations:100 nM and 1000 nM (sheet 'Lestaurtinib' of Supplementary Table 1),run:Lestaurtinib_02768_R2,Plate:MR028",389 nM
same,potency estimated from few doses,"FLT4; compound concentrations:100 nM and 1000 nM (sheet 'Lestaurtinib' of Supplementary Table 1),run:Lestaurtinib_02768_R3,Plate:MR028",493 nM
same,potency estimated from few doses,"FLT4; compound concentrations:100 nM and 1000 nM (sheet 'Lestaurtinib' of Supplementary Table 1),run:Lestaurtinib_02795_R1,Plate:MR022",391 nM
same,potency estimated from few doses,"FLT4; compound concentrations:100 nM and 1000 nM (sheet 'Lestaurtinib' of Supplementary Table 1),run:Lestaurtinib_02795_R2,Plate:MR022",229 nM
same,potency estimated from few doses,"FLT4; compound concentrations:100 nM and 1000 nM (sheet 'Lestaurtinib' of Supplementary Table 1),run:Lestaurtinib_02795_R3,Plate:MR022",297 nM
same,potency estimated from few doses,"FLT4; compound concentrations:100 nM and 1000 nM (sheet 'Lestaurtinib' of Supplementary Table 1),run:Lestaurtinib_02802_R1,Plate:MR029",183 nM
same,potency estimated from few doses,"FLT4; compound concentrations:100 nM and 1000 nM (sheet 'Lestaurtinib' of Supplementary Table 1),run:Lestaurtinib_02896_R1,Plate:MR030",159 nM
same,potency estimated from few doses,"FLT4; compound concentrations:100 nM and 1000 nM (sheet 'Lestaurtinib' of Supplementary Table 1),run:Lestaurtinib_02896_R2,Plate:MR030",151 nM
same,potency estimated from few doses,"FLT4; compound concentrations:100 nM and 1000 nM (sheet 'Lestaurtinib' of Supplementary Table 1),run:Lestaurtinib_02896_R3,Plate:MR030",372 nM
same,potency estimated from few doses,"FLT4; compound concentrations:100 nM and 1000 nM (sheet 'Lestaurtinib' of Supplementary Table 1),run:Lestaurtinib_03172_R3,Plate:MR031",131 nM
same,potency estimated from few doses,"FLT4; compound concentrations:100 nM and 1000 nM (sheet 'Lestaurtinib' of Supplementary Table 1),run:Lestaurtinib_03252_R1,Plate:MR032",229 nM
same,potency estimated from few doses,"FLT4; compound concentrations:100 nM and 1000 nM (sheet 'Lestaurtinib' of Supplementary Table 1),run:Lestaurtinib_03252_R2,Plate:MR032",76.2 nM
same,potency estimated from few doses,"FLT4; compound concentrations:100 nM and 1000 nM (sheet 'Lestaurtinib' of Supplementary Table 1),run:Lestaurtinib_03260_R1,Plate:MR033",162 nM
same,potency estimated from few doses,"FLT4; compound concentrations:100 nM and 1000 nM (sheet 'Lestaurtinib' of Supplementary Table 1),run:Lestaurtinib_03260_R3,Plate:MR033",388 nM
same,potency estimated from few doses,"IRAK4; compound concentrations:100 nM and 1000 nM (sheet 'Lestaurtinib' of Supplementary Table 1),run:Lestaurtinib_02339_R2,Plate:MR001",146 nM
same,potency estimated from few doses,"IRAK4; compound concentrations:100 nM and 1000 nM (sheet 'Lestaurtinib' of Supplementary Table 1),run:Lestaurtinib_02339_R3,Plate:MR001",62 nM
same,potency estimated from few doses,"IRAK4; compound concentrations:100 nM and 1000 nM (sheet 'Lestaurtinib' of Supplementary Table 1),run:Lestaurtinib_02364_R1,Plate:MR002",77.8 nM
same,potency estimated from few doses,IRAK4; [1],95 nM
same,potency estimated from few doses,IRAK4; [2],93.9 nM
same,potency estimated from few doses,IRAK4; [3],76.7 nM
same,potency estimated from few doses,"IRAK4; compound concentrations:100 nM and 1000 nM (sheet 'Lestaurtinib' of Supplementary Table 1),run:Lestaurtinib_02381_R3,Plate:MR004",65.8 nM
same,potency estimated from few doses,"IRAK4; compound concentrations:100 nM and 1000 nM (sheet 'Lestaurtinib' of Supplementary Table 1),run:Lestaurtinib_02407_R1,Plate:MR005",69.8 nM
same,potency estimated from few doses,IRAK4; [4],55.3 nM
same,potency estimated from few doses,"IRAK4; compound concentrations:100 nM and 1000 nM (sheet 'Lestaurtinib' of Supplementary Table 1),run:Lestaurtinib_02407_R3,Plate:MR005",85.3 nM
same,potency estimated from few doses,IRAK4; [5],136 nM
same,potency estimated from few doses,"IRAK4; compound concentrations:100 nM and 1000 nM (sheet 'Lestaurtinib' of Supplementary Table 1),run:Lestaurtinib_02422_R3,Plate:MR006",131 nM
same,potency estimated from few doses,IRAK4; [6],140 nM
same,potency estimated from few doses,IRAK4; [7],79.9 nM
same,potency estimated from few doses,"IRAK4; compound concentrations:100 nM and 1000 nM (sheet 'Lestaurtinib' of Supplementary Table 1),run:Lestaurtinib_02443_R1,Plate:MR009",113 nM
